The values that follow come from PubChem BioAssay (NCATS).

Results filed as inconclusive are left out. Calls of active or inactive are those of the source. Calls come from the whole dose curve; as a rule, active = well fitted curve in the direction sought with a large enough effect; inconclusive = small, poorly fitted or top-dose-only effect, or another doubt; inactive = no such curve, though single readings can be large; an effect the other way counts as inactive or inconclusive.

The nature of experiment [1]: qHTS of pediatric cancer cell lines to identify multiple opportunities for drug repurposing: Primary screen for U-2 OS cells (AID 1347096). Note: nearly all actives have a fitted effect of over 50% in size. In outline:
(§1)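 Cells (500-1,000/well) rested 5 h, then received compounds for 48 h; metabolically active cells were measured by CellTiter-Glo luminescence. Final concentrations spanned up to 46 µM (MIPE, 11-point) or 0.59 nM-46 µM (NPC, 8-point) in primary screens, 11-point in follow-ups.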
(In general: Quantitative high-throughput screening tests each substance at several concentrations.)

Experiment [2] in a line: qHTS of pediatric cancer cell lines to identify multiple opportunities for drug repurposing: Primary screen for Saos-2 cells (AID 1347097). Note: nearly all actives have a fitted effect of over 40% in size. Note: potency is the fitted concentration of half-maximal effect. In outline:
(§2)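 CRCs from 8- or 11-point titrations (lowest final 0.59 nM NPC, 0.78 nM MIPE). Cell viability: CellTiter-Glo after 48 h incubation, 15 min room-temperature development, luminescence imaging.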

Experiment [3] is described as follows: qHTS of pediatric cancer cell lines to identify multiple opportunities for drug repurposing: Primary screen for SK-N-SH cells (AID 1347098). Note: nearly all actives have a fitted effect of over 65% in size. Note: potency is the fitted concentration of half-maximal effect. In outline: as §1
Experiment [4] is described as follows: qHTS of pediatric cancer cell lines to identify multiple opportunities for drug repurposing: Primary screen for BT-12 cells (AID 1347101). Note: nearly all actives have a fitted effect of over 25% in size. Note: potency is the fitted concentration of half-maximal effect. In outline:
as §1

Experiment [5] in a line: qHTS of pediatric cancer cell lines to identify multiple opportunities for drug repurposing: Primary screen for Rh18 cells (AID 1347102). Note: nearly all actives have a fitted effect of over 65% in size. Note: potency is the fitted concentration of half-maximal effect. A digest of the protocol: as §1
Experiment [6] can be described thus: qHTS of pediatric cancer cell lines to identify multiple opportunities for drug repurposing: Primary screen for MG 63 (6-TG R) cells (AID 1347105). Note: nearly all actives have a fitted effect of over 50% in size. Note: potency is the fitted concentration of half-maximal effect. In outline: as §2
Experiment [7] can be described thus: qHTS of pediatric cancer cell lines to identify multiple opportunities for drug repurposing: Primary screen for control Hh wild type fibroblast cells (AID 1347106).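 Note: series mostly up to about 46 µM; a drop in luminescence marks cytotoxicity and a rise apparent proliferation; nearly all actives have a fitted effect of over 55% in size.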 A digest of the protocol:
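Cells (500-1,000/well) in growth media were settled 5 h at 37 degrees C, then given compounds for 48 h. Viability was read as CellTiter-Glo luminescence. Primary runs used MIPE at 11 points (0.78 nM-46 µM) and NPC at 8 points (0.59 nM-46 µM); follow-ups used 11 points.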

Experiment [8] in a line: qHTS of pediatric cancer cell lines to identify multiple opportunities for drug repurposing: Primary screen for NB1643 cells (AID 1347099). Note: nearly all actives have a fitted effect of over 50% in size. Note: potency is the fitted concentration of half-maximal effect. In outline: as §2
The nature of experiment [9]: qHTS of pediatric cancer cell lines to identify multiple opportunities for drug repurposing: Primary screen for LAN-5 cells (AID 1347100). Note: potency is the fitted concentration of half-maximal effect. In outline:
as §1

Experiment [10] can be described thus: qHTS of pediatric cancer cell lines to identify multiple opportunities for drug repurposing: Primary screen for OHS-50 cells (AID 1347103). Note: nearly all actives have a fitted effect of over 40% in size. Note: potency is the fitted concentration of half-maximal effect. A digest of the protocol: as §1
Experiment [11] can be described thus: qHTS of pediatric cancer cell lines to identify multiple opportunities for drug repurposing: Primary screen for NB-EBc1 cells (AID 1347095). Note: potency is the fitted concentration of half-maximal effect. In outline:
as §2

A short description of experiment [12]: qHTS of pediatric cancer cell lines to identify multiple opportunities for drug repurposing: Primary screen for Rh41 cells (AID 1347108). Note: nearly all actives have a fitted effect of over 70% in size. Note: potency is the fitted concentration of half-maximal effect. In outline: as §2
Experiment [13] in a line: qHTS of pediatric cancer cell lines to identify multiple opportunities for drug repurposing: Confirmatory screen for NB1643 cells (AID 1347109). Note: potency is the fitted concentration of half-maximal effect; nearly all actives have a fitted effect of over 45% in size. In outline:
as §1

The nature of experiment [14]: qHTS of pediatric cancer cell lines to identify multiple opportunities for drug repurposing: Confirmatory screen for A673 cells (AID 1347110).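 Note: potency is the fitted concentration of half-maximal effect; cells exposed to compound for 48 h before the viability read; nearly all actives have a fitted effect of over 65% in size.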 In outline: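 Viability was read as ATP luminescence (CellTiter-Glo) after 48 h of compound exposure at 37 C in A673 cells seeded at 500-1,000/well. Titrations reached 46 uM final, with 11 points in the confirmatory screen. Concentration-response curves were fitted directly.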

A short description of experiment [15]: qHTS of pediatric cancer cell lines to identify multiple opportunities for drug repurposing: Confirmatory screen for SK-N-MC cells (AID 1347111).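 Note: potency is the fitted concentration of half-maximal effect; cells exposed to compound for 48 h before the readout; nearly all actives have a fitted effect of over 70% in size.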 In outline: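 Seed 500-1,000 cells/well; rest 5 h at 37 degrees C. Pin-transfer compounds, 11-point titration. Incubate 48 h. Add CellTiter-Glo, 15 min RT, read luminescence.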
A short description of experiment [16]: qHTS of pediatric cancer cell lines to identify multiple opportunities for drug repurposing: Confirmatory screen for BT-12 cells (AID 1347112). Note: potency is the fitted concentration of half-maximal effect; nearly all actives have a fitted effect of over 55% in size. A digest of the protocol:
as §1

Experiment [17] is described as follows: qHTS of pediatric cancer cell lines to identify multiple opportunities for drug repurposing: Confirmatory screen for LAN-5 cells (AID 1347113). Note: potency is the fitted concentration of half-maximal effect; nearly all actives have a fitted effect of over 65% in size. In outline:
as §1

Experiment [18] can be described thus: qHTS of pediatric cancer cell lines to identify multiple opportunities for drug repurposing: Primary screen for RD cells (AID 1347104). Note: nearly all actives have a fitted effect of over 55% in size. Note: potency is the fitted concentration of half-maximal effect. In outline: as §2
A short description of experiment [19]: qHTS of pediatric cancer cell lines to identify multiple opportunities for drug repurposing: Primary screen for Rh30 cells (AID 1347107). Note: series mostly up to about 46 µM; nearly all actives have a fitted effect of over 75% in size. A digest of the protocol:
as §1

On to `CC(Cc1ccc(O)c(O)c1)(NN)C(=O)O` (configuration not stated), for which the Potency result in [1], in [2], in experiment [3], in experiment [4], in [5] and in experiment [6] was “inactive” each time. Further, in experiment [7], the Potency entry is “inactive”.
On to `OCCNC1CCCc2c1[nH]c1ccc(-c3ccccc3)cc21` (configuration not stated), for which the Potency in experiment [2] is 18700 nM (active); in experiment [9], 26400 nM (active); in experiment [4] it was 30600 nM (active); in experiment [5], 20900 nM (active); in experiment [10], 24300 nM (active). Further, the Potency entry in experiment [8], in experiment [6] and in [7] was “inactive” each time.
As for `COc1ccc(S(=O)(=O)Nc2cccnc2Nc2ccc(O)cc2)cc1`, the Potency in experiment [11] was 16.6 nM (active); in experiment [2], 235 nM (active); in experiment [9] it was 46.9 nM (active); in [10] it was 306 nM (active); in experiment [12], 187 nM (active); in experiment [13], 522 nM (active). Further, the Potency in [14] is 928 nM (active); in experiment [15], 2610 nM (active); in experiment [16], 3290 nM (active); in [17] it was 1650 nM (active). The Potency entry in experiment [8] and in [5] was “inactive” in each case.
As to `O=C1NC(=O)[C@@H](c2cn3c4c(cccc24)CCC3)[C@H]1c1c[nH]c2ccccc12`, the Potency in experiment [11] is 46.9 nM (active); in [2], 148 nM (active); in experiment [9], 332 nM (active); in [4], 2170 nM (active); in experiment [10] it was 863 nM (active); in experiment [18], 235 nM (active). Also, the Potency in experiment [14] is 2330 nM (active); in experiment [15] it was 928 nM (active). Besides, the Potency entry in experiment [5] is “inactive”.
As for `Cn1cc(C2=C(c3c4n(c5ccccc35)CCC(CN)C4)C(=O)NC2=O)c2ccccc21` (configuration not stated), the Potency in [11] was 18700 nM (active); in [2], 18700 nM (active); in experiment [3], 24100 nM (active); in [8], 26400 nM (active); in [9], 26400 nM (active); in experiment [4] it was 27300 nM (active). In addition, the Potency is 24300 nM (active) in experiment [10], 29600 nM (active) in experiment [18] and 23500 nM (active) in experiment [12]. In addition, the Potency result in [7] was “inactive”.
`COc1ccc(C=Cc2cc(OC)c(OC)c(OC)c2)cc1NC(=O)[C@H](N)CO`: the Potency in [11] is 1 nM (active); in [2], 10.5 nM (active); in [9], 13.2 nM (active); in experiment [4] it was 8.6 nM (active); in [10], 13.7 nM (active); in [18], 6.6 nM (active). The Potency in experiment [14] is 104 nM (active); in experiment [15], 117 nM (active); in experiment [16], 117 nM (active); in experiment [17] it was 414 nM (active). For the same molecule, the Potency result in experiment [3], in [5] and in experiment [19] was “inactive” each time.
Take `COC(=O)C1C2CC3c4[nH]c5cc(OC)ccc5c4CCN3CC2CC(OC(=O)c2cc(OC)c(OC)c(OC)c2)C1OC` (configuration not stated): the Potency in experiment [2] is 18700 nM (active); in experiment [10] it was 27300 nM (active); in experiment [13], 5220 nM (active); in experiment [14], 3290 nM (active); in experiment [15] it was 369 nM (active); in experiment [16], 2610 nM (active). In experiment [17], the Potency was 14700 nM (active). Also, the Potency entry in [9], in experiment [6], in experiment [7] and in experiment [19] was “inactive” each time.
Consider `Cc1cnc(NC(=O)Nc2cc(Br)c(C)cc2OC[C@@H]2CNCCO2)cn1`, for which the figures for the Potency in experiment [11], in experiment [9] and in experiment [10] were 1050 nM (active), 1870 nM (active) and 1370 nM (active), respectively. Besides, the Potency entry in experiment [4], in experiment [5], in [18], in [7], in [19] and in experiment [12] was “inactive” throughout.
In the case of `Cc1coc2c1C(=O)C(=O)c1c-2ccc2c(C)cccc12`, the Potency result in experiment [1], in experiment [3], in [8], in [9], in [10] and in [6] was “inactive” in each case. For the same molecule, the Potency entry in [7], in [19] and in experiment [12] was “inactive” in each case.
On to `CS(=O)(=O)N1CCc2c(-c3cnc(N)nc3)nc(N3CCOCC3)nc21`, for which the Potency in [11] is 235 nM (active); in experiment [2], 935 nM (active); in experiment [8], 469 nM (active); in [9], 332 nM (active); in experiment [5] it was 372 nM (active); in experiment [10], 54.4 nM (active). The Potency is 418 nM (active) in experiment [18]; 118 nM (active) in [6]; 833 nM (active) in experiment [12]; 1650 nM (active) in experiment [13]; 4140 nM (active) in experiment [14]; 2610 nM (active) in experiment [15]. Moreover, in experiment [17], the Potency is 1170 nM (active). The Potency entry in experiment [7] is “inactive”.
